# Measurements reported in PubChem BioAssay (NCATS).
# A number with no mark means an inactive call. Results filed as inconclusive are left out. Calls of active or inactive are those of the source. Unless noted, calls follow the shape of the dose curve; as a rule, active = well fitted curve in either direction with a large enough effect (not every such curve was filed as active); inconclusive = small, poorly fitted or top-dose-only effect, or another doubt; inactive = flat fitted curve, though single readings scatter.
# Legend:
# [1] = biological target: Lysosomal acid glucosylceramidase (Homo sapiens) (UniProt P04062); experiment: Glucocerebrosidase-p2 (AID 348; in the data active = potency below about 10 µM; also: potency is read from the fitted curve at half-maximal effect); conditions: purified GBA, blue fluorogenic substrate, 40 min
# In short: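 Normal human glucocerebrosidase (0.2 nM) with blue fluorogenic substrate (80 uM final) in citrate/phosphate pH 5.9 with 10mM sodium taurocholate, 0.01% tween-20; 40 min RT, NaOH/glycine stop; fluorescence Ex 365/Em 440; AC50 from a titration from 0.6 nM upwards.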
# [2] = AP1 Signaling Pathway (AID 357); conditions: ME-180 AP-1-bla reporter, EGF-induced, beta-lactamase ratio, 5 h; at 7.69 µM (top of the series) unless noted; also: % is scaled to controls: 0 for no effect and ±100 for the full control effect
# In short: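 ME-180 cells with beta-lactamase reporter under AP-1 response element, stimulated with EC50 EGF; compounds tested in titration series, 5 h at 37 °C. CCF4 substrate added 2.5 h at room temperature; 460/530 nm emission ratio gave %activity and AC50.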
# [3] = NFAT Signaling Pathway (AID 444); conditions: Jurkat NFAT-bla M1, carbachol, beta-lactamase ratio, 5 h; at 7.69 µM (top of the series) unless noted;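 also: carbachol stimulus at about its EC50 of 1 µM final; % is scaled to controls: 0 for no effect and ±100 for the full control effect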
# In short: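 Jurkat cells carrying an NFAT-driven β-lactamase reporter and co-transfected muscarinic M1 receptor were treated with compound plus carbachol (1 uM final, an EC50 level) for 5 h at 37 °C. CCF4 loading followed for 1 h at RT; 460/530 nm ratio gave %activity.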
# [4] = Stat Signaling Pathway (AID 446); conditions: ME-180 SIE beta-lactamase reporter, IL-6 stimulated, 5 h; at 7.69 µM (top of the series) unless noted;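 also: ME-180 cervical cancer cells given 40 pM IL-6 alongside compound; SIE-controlled beta-lactamase reporter measured as 460/530 nm FRET emission ratio; % is scaled to controls: 0 for no effect and ±100 for the full control effect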
# In short: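 FRET read-out (405 nm excitation, 460/530 nm emission) of a beta-lactamase reporter under a STAT-inducible element in ME-180 cervical carcinoma cells. Cells with compound receive 40 pM IL-6 for 5 h. Values are normalised to AC90 stimulation and AC90 JAK-inhibitor controls.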
# [5] = biological target: Glucocorticoid receptor (Homo sapiens) (UniProt P04150); experiment: GR-GFP Redistribution (AID 450;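 active = compounds whose dose series gives a full or clear partial fitted curve of increased nuclear translocation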; also: potency is read from the fitted curve at half-maximal effect); conditions: U2OS GR-GFP nuclear translocation, laser cytometry, 2 h
# [6] = biological target: Glucocorticoid receptor (Homo sapiens) (UniProt P04150); experiment: GR-EFC Redistribution (AID 451; calls by dose curve; also: potency is read from the fitted curve at half-maximal effect); conditions: CHO-K1 GR-EFC translocation, beta-gal luminescence, 2 h
# In short: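 CHO-K1 cells stably expressing nuclear-localized β-gal enzyme acceptor and GR fused C-terminally to the enzyme donor fragment; ligand-driven nuclear translocation restores β-gal by complementation. Compounds titrated up to 46 uM final, 2 h at 37 °C; luminescence read.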
# [7] = biological target: Mitogen-activated protein kinase 10 (Mus musculus) (UniProt Q61831); experiment: JNK3 AlphaScreen Assay (AID 530); conditions: JNK3 lysate, c-Jun phosphorylation; series mostly up to 11.4 µM;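 also: kinase came from lysate of stimulated human HepG2 cells; signal reports phosphorylation of biotinylated GST-cJun 1-79 at Ser73 with 10 µM ATP; % is scaled to controls: 0 for no effect and ±100 for the full control effect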
# In short: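 Biotinylated GST-cJun(1-79) served as substrate for JNK3 in HepG2 lysates stimulated with IL-1beta and TNF-alpha. ATP was 10 uM final, pH 7.6. Ser73 phosphorylation was quantified by AlphaScreen (680 nm excitation).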
# [8] = biological target: 3',5'-cyclic-AMP phosphodiesterase 4B (Homo sapiens) (UniProt Q07343); experiment: qHTS Assay for Inhibitors of PDE-IV (AID 607; active = well fitted activation curve with a large enough effect in the main read-out, with a control signal flat, not every such curve was filed as active; also: % of control where 0% means no effect); conditions: HEK293 ACTOne CNG channel cells, membrane potential fluorescence; series mostly up to 22.9 µM
# In short: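 Cell-based read-out of cAMP via a modified cyclic nucleotide-gated channel and membrane potential dye (535/590 nm) in HEK293 cells expressing PDE4 endogenously. Compounds tested up to 22.9 uM final; 100 uM RO 20-1724 reference.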
# [9] = biological target: Cytochrome P450 2D6 (Homo sapiens) (UniProt P10635); experiment: qHTS Assay for Inhibitors and Substrates of Cytochrome P450 2D6 (AID 891; active = well fitted curve in the direction sought with a large enough effect; an effect the other way counts as inactive or inconclusive; also: nearly all actives have a fitted effect of over 60% in size; also: potency is read from the fitted curve at half-maximal effect); conditions: recombinant CYP2D6, luciferin-ME EGE luminescence; series mostly up to 11.4 µM
# In short: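 Luminescent read-out of luciferin formed by 5 nM human CYP2D6 demethylating 30 uM Luciferin-ME EGE (Km level) over 60 min at room temperature after NADPH regeneration addition. Data normalized to full inhibition by 1.43 uM quinidine.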
# [10] = biological target: Cytochrome P450 2C19 (Homo sapiens) (UniProt P33261); experiment: qHTS Assay for Inhibitors and Substrates of Cytochrome P450 2C19 (AID 899; active = well fitted curve in the direction sought with a large enough effect; an effect the other way counts as inactive or inconclusive; also: nearly all actives have a fitted effect of over 60% in size; also: potency is read from the fitted curve at half-maximal effect); conditions: recombinant CYP2C19, luciferin-H EGE luminescence; series mostly up to 11.4 µM
# In short: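 Human CYP2C19 (5nM) with Luciferin-H EGE at 10uM (its KM) in 50mM KPO4 was preincubated with compound for 10 min at 37C. NADPH regeneration started a 60 min 37C reaction. Luciferin was read by luminescence, normalized to 57uM ketoconazole.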
# [11] = biological target: Cytochrome P450 3A4 (Homo sapiens) (UniProt P08684); experiment: qHTS Assay for Activators of Cytochrome P450 3A4 (AID 885; active = well fitted curve in the direction sought with a large enough effect; an effect the other way counts as inactive or inconclusive; also: nearly all actives have a fitted effect of over 65% in size); conditions: recombinant CYP3A4, Luciferin-PPXE luminescence, 60 min; series mostly up to 11.4 µM
# In short: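 Luminescent readout of luciferin formed from 25 uM Luciferin-PPXE (KM level) by 20 nM CYP3A4 in 200 mM KPO4, with 60 min NADPH-driven reaction at room temperature after 10 min compound exposure. Ketoconazole (57 uM) defined 100% inhibition.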
# [12] = qHTS Assay for Identification of Small Molecule Agonists for Hypoxia Response Element Signaling Pathway (AID 914; active = well fitted activation curve with a large enough effect in the signal ratio, with a control signal flat, not every such curve was filed as active; the % refers to the signal ratio; also: % of control where 0% means no effect); conditions: ME-180 (cervical carcinoma) HRE-bla reporter, beta-lactamase ratio, CoCl2, 17 h; activation: active compounds read high
# In short: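 Reporter activity (beta-lactamase, CCF4 460nm/530nm ratio) in HRE-bla ME-180 cells is recorded after 17 h compound exposure with EC50 CoCl2 at 37 degrees Celsius. AC50 values come from titration data.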
# [13] = biological target: Cytochrome P450 3A4 (Homo sapiens) (UniProt P08684); experiment: qHTS Assay for Inhibitors and Substrates of Cytochrome P450 3A4 (AID 884; active = well fitted curve in the direction sought with a large enough effect; an effect the other way counts as inactive or inconclusive; also: % is scaled to controls: 0 for no effect and ±100 for the full control effect; nearly all actives have a fitted effect of over 50% in size); conditions: recombinant CYP3A4, Luciferin-PPXE luminescence; series mostly up to 57.1 µM
# In short: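 Luminescent readout of luciferin produced by CYP3A4 (20 nM) dealkylation of Luciferin-PPXE, 25 uM (its KM). NADPH-driven reaction ran 60 min at RT after 10 min compound preincubation; data scaled to 57 uM ketoconazole as 100% inhibition.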
# Sequence of Cytochrome P450 3A4 (Homo sapiens) (P08684 whole entry, looked up): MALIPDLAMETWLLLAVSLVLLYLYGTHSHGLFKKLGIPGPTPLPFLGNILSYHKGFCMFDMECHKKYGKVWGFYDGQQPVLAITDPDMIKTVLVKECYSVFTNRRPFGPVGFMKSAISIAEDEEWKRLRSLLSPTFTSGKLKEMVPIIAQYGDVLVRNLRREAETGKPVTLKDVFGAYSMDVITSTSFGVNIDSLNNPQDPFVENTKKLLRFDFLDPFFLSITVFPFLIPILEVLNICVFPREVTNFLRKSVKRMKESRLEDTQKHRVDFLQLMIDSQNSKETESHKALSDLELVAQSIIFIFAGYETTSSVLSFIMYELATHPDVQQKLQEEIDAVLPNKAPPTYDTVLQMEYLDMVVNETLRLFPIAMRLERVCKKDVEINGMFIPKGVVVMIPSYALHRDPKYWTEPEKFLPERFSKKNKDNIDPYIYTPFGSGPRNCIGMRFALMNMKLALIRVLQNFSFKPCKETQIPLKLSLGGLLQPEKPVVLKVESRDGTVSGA
# Sequence of Cytochrome P450 2C19 (Homo sapiens) (P33261 whole entry, looked up): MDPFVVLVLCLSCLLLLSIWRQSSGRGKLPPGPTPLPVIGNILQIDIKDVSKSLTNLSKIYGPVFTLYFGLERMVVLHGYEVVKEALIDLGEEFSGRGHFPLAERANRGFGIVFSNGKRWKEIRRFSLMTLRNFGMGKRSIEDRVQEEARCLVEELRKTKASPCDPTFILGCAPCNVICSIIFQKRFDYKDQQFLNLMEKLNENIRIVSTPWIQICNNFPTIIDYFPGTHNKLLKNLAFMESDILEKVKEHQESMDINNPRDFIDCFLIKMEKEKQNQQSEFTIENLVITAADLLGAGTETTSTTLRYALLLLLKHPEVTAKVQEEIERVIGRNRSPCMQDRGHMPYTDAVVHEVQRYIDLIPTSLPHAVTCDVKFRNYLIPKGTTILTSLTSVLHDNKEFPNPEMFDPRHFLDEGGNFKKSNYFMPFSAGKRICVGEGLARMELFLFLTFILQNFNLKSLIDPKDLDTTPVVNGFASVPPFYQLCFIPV
# Sequence of Cytochrome P450 2D6 (Homo sapiens) (P10635 whole entry, looked up): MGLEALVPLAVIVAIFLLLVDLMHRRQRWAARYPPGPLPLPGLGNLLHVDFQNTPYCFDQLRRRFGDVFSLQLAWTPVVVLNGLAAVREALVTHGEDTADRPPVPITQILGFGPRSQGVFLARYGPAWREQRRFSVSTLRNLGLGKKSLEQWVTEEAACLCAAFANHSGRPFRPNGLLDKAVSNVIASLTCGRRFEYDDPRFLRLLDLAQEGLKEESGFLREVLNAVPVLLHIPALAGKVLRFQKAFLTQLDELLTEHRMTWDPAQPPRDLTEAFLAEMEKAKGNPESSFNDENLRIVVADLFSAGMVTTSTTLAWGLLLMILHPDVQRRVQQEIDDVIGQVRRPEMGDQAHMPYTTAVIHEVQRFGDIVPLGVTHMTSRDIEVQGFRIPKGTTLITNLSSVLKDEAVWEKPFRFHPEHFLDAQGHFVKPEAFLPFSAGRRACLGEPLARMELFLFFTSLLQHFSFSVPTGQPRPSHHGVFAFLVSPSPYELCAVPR
# Sequence of 3',5'-cyclic-AMP phosphodiesterase 4B (Homo sapiens) (Q07343 whole entry, looked up): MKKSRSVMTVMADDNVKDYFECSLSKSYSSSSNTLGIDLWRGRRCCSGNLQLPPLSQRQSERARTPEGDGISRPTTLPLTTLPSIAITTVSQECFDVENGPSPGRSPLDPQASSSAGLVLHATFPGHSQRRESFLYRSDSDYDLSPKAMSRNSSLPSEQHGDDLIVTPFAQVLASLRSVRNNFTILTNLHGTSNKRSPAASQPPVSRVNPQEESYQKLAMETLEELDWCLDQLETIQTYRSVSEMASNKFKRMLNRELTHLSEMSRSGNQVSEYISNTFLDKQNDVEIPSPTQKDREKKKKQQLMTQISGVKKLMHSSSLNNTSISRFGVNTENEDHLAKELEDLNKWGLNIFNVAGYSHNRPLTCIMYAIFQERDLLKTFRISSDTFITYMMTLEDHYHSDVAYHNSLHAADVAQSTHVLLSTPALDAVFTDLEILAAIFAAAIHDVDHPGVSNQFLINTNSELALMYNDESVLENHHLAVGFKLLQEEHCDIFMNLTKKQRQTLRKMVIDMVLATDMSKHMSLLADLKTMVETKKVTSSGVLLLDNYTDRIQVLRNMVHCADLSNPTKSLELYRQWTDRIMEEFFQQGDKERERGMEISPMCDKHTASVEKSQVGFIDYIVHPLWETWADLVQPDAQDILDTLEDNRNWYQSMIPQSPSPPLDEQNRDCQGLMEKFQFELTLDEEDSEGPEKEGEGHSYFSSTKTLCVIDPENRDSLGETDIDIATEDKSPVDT
# Sequence of Glucocorticoid receptor (Homo sapiens) (P04150 whole entry, looked up, the tested form may be a part): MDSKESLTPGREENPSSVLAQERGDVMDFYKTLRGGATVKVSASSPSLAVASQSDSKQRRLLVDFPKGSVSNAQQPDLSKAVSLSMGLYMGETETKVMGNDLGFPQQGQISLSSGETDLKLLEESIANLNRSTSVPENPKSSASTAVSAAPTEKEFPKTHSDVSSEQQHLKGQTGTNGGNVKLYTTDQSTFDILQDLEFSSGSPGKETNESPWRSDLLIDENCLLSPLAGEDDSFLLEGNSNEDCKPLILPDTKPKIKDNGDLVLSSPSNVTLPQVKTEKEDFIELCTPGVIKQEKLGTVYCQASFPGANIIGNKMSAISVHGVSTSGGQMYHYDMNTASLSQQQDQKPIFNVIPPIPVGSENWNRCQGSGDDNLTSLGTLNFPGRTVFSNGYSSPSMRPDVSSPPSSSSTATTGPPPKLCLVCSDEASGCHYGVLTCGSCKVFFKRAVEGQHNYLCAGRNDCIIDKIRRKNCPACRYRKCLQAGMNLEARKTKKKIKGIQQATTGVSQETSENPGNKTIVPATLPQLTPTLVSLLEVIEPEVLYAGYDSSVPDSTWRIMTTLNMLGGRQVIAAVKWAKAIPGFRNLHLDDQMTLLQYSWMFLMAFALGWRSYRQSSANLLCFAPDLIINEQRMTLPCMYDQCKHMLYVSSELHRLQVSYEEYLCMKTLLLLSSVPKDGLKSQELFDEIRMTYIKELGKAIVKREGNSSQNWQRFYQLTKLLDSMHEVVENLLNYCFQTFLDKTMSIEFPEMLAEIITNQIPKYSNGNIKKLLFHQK
# Sequence of Lysosomal acid glucosylceramidase (Homo sapiens) (P04062 whole entry, looked up): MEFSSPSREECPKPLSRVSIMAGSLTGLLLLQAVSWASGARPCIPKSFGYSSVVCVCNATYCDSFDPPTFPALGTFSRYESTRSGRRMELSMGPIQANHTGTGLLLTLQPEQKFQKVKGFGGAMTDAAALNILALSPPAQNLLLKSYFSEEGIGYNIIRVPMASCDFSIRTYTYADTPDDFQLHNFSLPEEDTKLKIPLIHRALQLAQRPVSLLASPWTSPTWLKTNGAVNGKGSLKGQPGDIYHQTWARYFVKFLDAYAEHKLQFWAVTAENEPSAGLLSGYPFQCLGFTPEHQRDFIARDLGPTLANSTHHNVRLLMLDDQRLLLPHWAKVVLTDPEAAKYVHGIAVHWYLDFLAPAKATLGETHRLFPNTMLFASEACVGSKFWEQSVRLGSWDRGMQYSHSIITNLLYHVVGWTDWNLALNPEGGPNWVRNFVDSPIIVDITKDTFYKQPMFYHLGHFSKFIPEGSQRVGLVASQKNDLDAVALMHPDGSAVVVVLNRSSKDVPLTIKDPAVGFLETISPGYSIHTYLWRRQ
Structure (SMILES),Potency [1] [µM],"activity change, negative = inhibition [2] [%]","activity change, negative = inhibition [3] [%]","activity, negative = inhibition [4] [%]",Potency [5] [µM],Potency [6] [µM],Potency [7],Potency [8],Potency [9],Potency [10],Potency [11],activation [12] [%],"activity change, negative = inhibition [13]"
Clc1ccc(CSC2=NCCN2)cc1Cl,> 11.4,-9.06,-19.4,-8,> 46,> 9.22,inactive,inactive,3.16 µM (active),–,–,–,–
CN1CCN(CN2C(=O)C3C4C=CC(C3C2=O)C2C3C(=O)N(CN5CCN(C)CC5)C(=O)C3C42)CC1 (stereo not given),> 11.4,4.11,4.36,11,> 46,> 9.22,inactive,inactive,inactive,–,–,–,–
CN(C)c1ncnc2c1ncn2CCn1cnc2c(N(C)C)ncnc21,> 11.4,7.13,7.13,11.6,> 46,> 9.22,inactive,inactive,inactive,–,–,–,–
O=C(O)CC[C@@H](C(=O)O)N1C(=O)[C@@H]2[C@@H]3CC[C@H](C3)[C@@H]2C1=O,> 11.4,11.4,3.45,-17,> 46,> 9.22,inactive,inactive,–,inactive,–,–,–
CC(C)[C@@H]1O[C@H](/C=C\c2ccccc2)OCC1(C)C,> 11.4,-2.98,26.7,8.84,> 46,> 9.22,inactive,inactive,–,–,inactive,–,–
c1ccc(-c2nnn(CCN3CCCCC3)n2)cc1,> 11.4,10.5,-5.15,1.18,> 46,> 9.22,inactive,inactive,–,1.26 µM (active),–,-4.81,–
NC[C@@H](O)CSCc1ccc(Cl)cc1,> 11.4,-2.84,21.3,0.417,> 46,> 9.22,inactive,inactive,3.16 µM (active),–,–,–,–
CC1(C)N=C(N)N=C(N)N1c1cccc(OCc2cccc(N)c2)c1,> 11.4,11.8,-27.5,-3.01,> 46,> 9.22,inactive,inactive,2.51 µM (active),–,–,–,–
CC(=O)/C(=C\c1ccccc1F)C(=O)c1ccccc1,> 11.4,-4.86,2.06,-1.38,> 46,> 9.22,inactive,inactive,–,2 µM (active),inactive,–,–
c1ccc(CCN2CCN=C2Cc2ccccc2)cc1,> 11.4,6.53,-21.9,14.6,> 46,> 9.22,inactive,inactive,0.126 µM (active),–,–,–,–
CC(C)(C)c1c2c(c(C(C)(C)C)c3c1OCN(Cc1ccccc1)C3)OCN(Cc1ccccc1)C2,> 11.4,0.594,0.0878,-2.37,> 46,> 9.22,inactive,inactive,–,inactive,–,–,–
Cn1c(=O)c2[nH]c(CCNC(=O)c3ccccc3)nc2n(C)c1=O,> 11.4,5.92,10.4,3.06,> 46,> 9.22,inactive,inactive,–,–,–,8.28,–
Cc1[nH]c(N)nc(=S)c1CCCNc1ccccc1,> 11.4,-2.18,3.26,3.47,> 46,> 9.22,inactive,inactive,–,2 µM (active),inactive,–,–
NS(=O)(=O)c1cc(C(=O)O)c(Cl)c([N+](=O)[O-])c1Cl,> 11.4,10.9,18.5,13.1,> 46,> 9.22,inactive,inactive,inactive,inactive,–,–,–
CSc1nc2cc(S(=O)(=O)N3CCCCC3)ccc2s1,> 11.4,-19.7,-0.492,-6.1,> 46,> 9.22,inactive,inactive,–,1.26 µM (active),–,–,50.1% [at 11.4 µM]
